Pf Dd2 inh: Plasmodium falciparum Dd2 growth inhibition | P. falciparum Dd2 growth, SYBR Green, 72 h | Potency, µM (top dose mostly 28.9 µM), without a hit: at the top dose activity, negative = inhibition, most hits filed as inhibitors | 120,000 compounds, 4.3% hits; active = well fitted inhibition curve with a large enough effect;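 also: plate controls were DMSO vehicle for no effect and reference drug for full effect; nearly all actives have a fitted effect of over 65% in size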
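Readout: SYBR Green fluorescence, 485 nm excitation, 535 nm emission, after ~16 h lysis at 37C. Before that, Dd2-infected red cells (2.5% hematocrit) grew 72 h with compound, 29 uM top final concentration.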
* marks the source's active call; other numbers are inactive results; i = inactive; [ ] = another dose, or the depositor's remark. This is one part of a sample in which hits are shown more often than they occur. Potency is read from the fitted curve at half-maximal effect.

SMILES	Pf Dd2 inh
CCc1ccc(CSc2nc(-c3ccccc3F)nc3c2Cc2c(CO)cnc(C)c2O3)cc1	10µM*
COc1ncccc1-c1cnc2n[nH]c(-c3ccc4c(c3)OCO4)c2n1	i
Cc1ccc(-c2cc(-c3ccc(=O)[nH]c3)c3cncn3c2)cn1	47.5%[44.1 µM]
COc1cccc(N2CC(C(=O)NCc3cccc(F)c3)NC2=O)c1 (stereo unspecified)	-16.2%[44.1 µM]
CN(C)C(=O)c1cn(C2CNC2)nn1	29.0%
O=C(Nc1ccc(C2(C(=O)O)CCC2)cc1)C1CC1	0.4%
Cc1cccc(OCC(=O)NC(C)C(=O)N2CCN(c3ccccn3)CC2)c1 (stereo unspecified)	i
CCN(CC)CCCNC(=O)CN1C(=O)COc2ccc(S(=O)(=O)N3CCC(C)CC3)cc21	5.8%
COc1ncc(-c2cc3c(nc2OC)nc(CCc2ccccc2)n3C)cn1	7.94µM*
Cc1cc(CN2CCC(CO)(CN3CCCC3)CC2)ccc1F	-28.1%
O=S(=O)(NCCc1noc(-c2ccccc2)n1)c1ccc(Cl)cc1	i
CCCN(CCC)C(=O)[C@H]1CCC[C@H]1NC(=O)c1ccc(OC)nc1	-10.7%
CCOC(=O)c1cccc(NC(=O)N2CCC(CN3CCc4ccccc4C3)CC2)c1	-14.0%
CCN(CC)C(=O)CC[C@@H]1CNC(=O)[C@@H]2C[C@H](NCc3ccc(N(C)C)cc3)CN12	i
CCCn1c2ccccc2c2cnn(CC(=O)N3CCCC(C)C3)c(=O)c21 (stereo unspecified)	-11.1%
CCCCc1cc(C[C@@H]2C[C@H](NC(=O)N3CCOCC3)C2(C)C)no1	-26.8%[44.1 µM]
O=C(C[C@@H]1O[C@H](CNC(=O)Nc2cccc(F)c2)[C@@H](O)[C@H]1O)NCCN1CCOCC1	16.2%
COc1ccc(NC(=O)NCc2c(-n3cccc3)sc3c2CCCC3)c(OC)c1	9.4%
c1ccc(COCCCc2nc(C3CCOC3)n[nH]2)cc1 (stereo unspecified)	4.3%
O=C(Nc1cccc(C(F)(F)F)c1)c1cnc2c(c1)N(C(=O)CCc1ccccc1)CCC2	i
O=C(CCc1ccccc1)NCCC1CCN(C(=O)Nc2ccccc2F)CC1	1.1%
O=C1NC(=NC2CCCCC2)C2(CCN(CC3CCCCC3)CC2)N1c1cccnc1	4.5%
CCOC(=O)c1ccc(NC(=O)c2ccc3c(c2)N(CC)C2CCCCN2C3=O)cc1 (stereo unspecified)	-8.4%
CC(=O)N1CCC(N2C[C@@H](F)[C@@H](OCc3nc4ccccc4o3)C2)CC1	-2.0%[44.1 µM]
Cc1cc2c(cc1C)NC(CC(=O)Nc1cccc(C)c1C)C(=O)N2 (stereo unspecified)	3.16µM*
SMILES	Pf Dd2 inh
CC1(C(=O)NC2CCC2)CN(Cc2ccccc2)Cc2ccc(N3CCOCC3)nc21 (stereo unspecified)	i
CCc1nc2ccc(C(=O)N3CCN(c4ccccc4)CC3)cc2nc1CC	6.31µM*
CC(=O)N1CC2(Cc3ccccc31)CN(C(=O)N(C)C)C2	9.9%[44.1 µM]
Cc1ccc(-c2noc([C@@H]3C[C@H](NC(=O)CC(C)(C)CC(=O)O)CN3C)n2)cc1	i
Cc1noc(C)c1S(=O)(=O)N1CCC(Cc2nc(-c3ccncc3)n[nH]2)C1 (stereo unspecified)	i
COc1ccc(-c2cc(C(=O)NCc3c(C)cc(C)[nH]c3=O)c3c(c2)N(C(C)C)CCO3)cc1OC	i
COCCn1c(=O)c2c(n1Cc1ccccc1)CN(Cc1ccc(C(C)C)cc1)CC2	-10.5%[44.1 µM]
COc1ncccc1-c1ccc2ncn(Cc3ccccn3)c(=O)c2n1	i
CCOc1ccc(CN2CCN(C3CCN(C(C)C)CC3)CC2CCO)cc1 (stereo unspecified)	-4.6%
CC(C)Oc1ccc2ccccc2c1CN1C[C@H](O)C[C@H]1C(=O)O	-1.5%
COCc1nc(CCNC(=O)C2CCC2)no1	83.4%
O=C(CCC1N=C2c3ccccc3N=C(SCc3ccc(F)cc3)N2C1=O)N1CCN(c2ccccc2)CC1 (stereo unspecified)	12.6µM*
CCOC(=O)N1CCc2c(sc(NCc3cccc(F)c3)c2C(=O)Nc2ccc(OC)cc2)C1	7.94µM*
Cc1nc(CCNC(=O)C2CCCC2)no1	-6.6%
Cc1cc(C(=O)N2CCOC[C@H](Oc3ccc(S(C)(=O)=O)cc3)C2)no1	1.6%[44.1 µM]
O=C(C1CCCC1)N1CC2(Cc3ccccc3NC2=O)C1	8.3%[44.1 µM]
COCC1CN(C2CCC2)CC12CCN(C(=O)Cn1cccn1)CC2 (stereo unspecified)	i
Cc1cc(N2CCCCC2)nc2ccc(NC(=O)/C=C/c3ccccc3OC(C)C)cc12	2.82µM*
COc1ccc(-c2nc3c(c(SCc4cc(C)ccc4C)n2)Cc2c(CO)cnc(C)c2O3)cc1	-8.3%
CC(NC(=O)COc1ccc(NC(=O)C2CC2)cn1)c1cccs1 (stereo unspecified)	25.9%
O=c1n(-c2ccc(Cl)cc2)nc2n1CCN(Cc1ccc(C(F)(F)F)cc1)C2	-19.1%
Cc1oc(-c2cccc(Cl)c2)nc1CSc1nncn2c1cc1occc12	144.7%[5.79 µM]
O=C(c1cn[nH]c1)N1CCC(c2nc(CCOCC3CCCC3)no2)C1 (stereo unspecified)	-12.2%
COCC(=O)N1CCN(C(=O)c2cccc(F)c2)C[C@H]1C(=O)OC	-20.3%[44.1 µM]
COCC(=O)N(C1CCOCC1)C1CCN(Cc2cccnc2)CC1	-22.8%
SMILES	Pf Dd2 inh
CCOC(=O)CCNC(=O)N1CCC(N2C(=O)C3(CCCCC3)C2c2ccncc2)CC1 (stereo unspecified)	-0.9%
COc1ccc(Cn2c(C3CCN(C(=O)c4ccccc4Cl)CC3)n[nH]c2=O)cc1	i
CCc1ccc(N2CC(c3noc(-c4ccco4)n3)CC2=O)cc1 (stereo unspecified)	45.8%
CCc1ccc(CN(Cc2cn[nH]c2-c2ccc(OC)cc2)C(=O)Nc2cc(Cl)ccc2OC)cc1	12.6µM*
COc1cc(NC(=O)c2cc3c(s2)-c2ccccc2OC3)cc(OC)c1OC	5.62µM*
CN(C)c1nc2c(c(=O)[nH]1)CCN(Cc1ccccc1Br)CC2	1.12µM*
Cn1cc(CC(=O)N2CCCc3ncc(C(=O)NCCN4CCCC4)cc32)c2ccccc21	i
CN(C)CCC(=O)N1Cc2ccccc2CC2(CCCCN2C)C1 (stereo unspecified)	-34.0%
Cc1cc(C(F)(F)F)n(CC(C)CNc2ncncn2)n1 (stereo unspecified)	i
CCNC(=O)c1cccnc1OC1CCN(Cc2ccccn2)C1 (stereo unspecified)	i
COc1cccc(CC(=O)NCc2nnc3cc(-c4nc(C5CC5)no4)ccn23)c1	6.31µM*
COc1ccnc(-c2nnc3ccc(NC4CCOCC4)nn23)c1	i
O=C1NCCOCCCN(S(=O)(=O)c2ccccc2)[C@H]2CCCC[C@@H]12	5.6%
O=C1CC(c2ccccc2)N(C(=O)CNC(=O)Cn2c(=O)oc3ccccc32)CCCCCCN1 (stereo unspecified)	10µM*
COc1ccc(C2C=C(c3ccc(F)cc3)Nc3nc(-c4ccc(Cl)cc4)nn32)cc1 (stereo unspecified)	1.12µM*
COCCCN(CCC(=O)NCc1ccc2c(c1)OCO2)C(=O)c1cc(C)oc1C	i
CCc1ccc(CN2CCN(c3ccc(C(N)=O)cn3)CC2)nc1	-13.5%
O=C(c1ccc(F)cc1)N1CC2CC(C1)[C@H]1CCCC(=O)N1C2 (stereo partly specified)	1.5%
CN(C)CC1(O)CCCN(C(=O)c2ccccc2-c2ncc[nH]2)CC1 (stereo unspecified)	-1.4%
CCOc1cc(=O)n2c(c1C(=O)Nc1cccc(C(F)(F)F)c1)CCCC2	0.1%

Assay outcomes deposited in PubChem by National Center for Advancing Translational Sciences (NCATS).
